Compound activity (PubChem BioAssay)
ATXN2 expr inh – reduces ATXN2 reporter expression in HEK-293 cells; HEK-293 ATXN2-luciferase reporter, luminescence, 24 h; Potency, µM (series often up to 57 µM), inactives show top-dose activity change, negative = inhibition, most hits filed as inhibitors; 360,000 compounds, 0.72% hits; AID 1745845; further: on the % scale 0 is the no-effect control and ±100 the full control effect; nearly all actives have a fitted effect of over 55% in size
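ATXN2-luciferase reporter cells (luciferase flanked by upstream and downstream ATXN2 gene portions) were treated 24 h at 37 °C with compounds at up to 57 uM. SteadyGlo luminescence gave expression; GF-AFC fluorescence gave viability.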
ATXN viability – cell viability loss in ATXN counter-screen; 400,000 compounds, 0.49% hits; Potency, µM (doses to about 56.7 µM), most hits filed as cytotoxic; S2 cells (HEK-293 line with an ATXN2-luciferase reporter) viability, CellTiter-Fluor protease fluorescence, 24 h; AID 651635; further: nearly all actives have a fitted effect of over 40% in size
HT1080-NT tox – kills 2HG-producing HT-1080-NT fibrosarcoma cells | AID 686970 | 360,000 compounds, 1.6% hits | Potency, µM (top dose mostly 46.1 µM), for inactives: at the highest dose activity, negative = less viability, hits mostly cytotoxic | HT-1080-NT fibrosarcoma viability, CellTiter-Glo ATP luminescence, 48 h;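 further: NT is the 2HG producing partner of a matched IDH1 knockdown line; 0% = DMSO-treated cells and -100% = media-only wells without cells; nearly all actives have a fitted effect of over 55% in size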
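Read-out is CellTiter-Glo luminescence after 10 minutes at room temperature, following 48 hours' compound treatment of HT-1080-NT cells (750 cells/well, RPMI, 5% FBS, 37 degrees C).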
HT1080 IDH1KD tx – HT-1080 IDH1 knockdown cell toxicity (counter line); 360,000 compounds, 2% hits; HT-1080 IDH1 knockdown viability, ATP luminescence, 48 h; Potency, µM (doses to about 46.1 µM), inactives show at the highest dose activity, negative = toxicity, usual class: cytotoxic;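 further: 0% = DMSO wells and -100% = cell-free medium wells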
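IDH1KD HT-1080 cells, 750/well, RPMI + 5% FBS; compound pinned after 2 h settling; 48 h, 37 °C; CellTiter-Glo luminescence; % activity normalised to DMSO and no-cell wells; curves fitted, classed by r2 and efficacy.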
TGFb SMAD3 inh – blocks TGF-b signaling. Potency, µM (top dose mostly 46.1 µM), inactives show at the highest dose activity, negative = inhibition, usual class: inhibitors. 410,000 compounds, 1.2% hits. HepG2 CAGA-GFP TGF-b/SMAD3 reporter, GFP fluorescence, 18 h; TGF-beta stimulated, 500 pg/mL final; further: on the % scale 0 is the no-effect control and ±100 the full control effect; nearly all actives have a fitted effect of over 65% in size
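First, reporter cells (HEPG2 CAGA-GFP) rested 2 h at 37 degrees C. Next, compounds were pinned in and TGF-beta added to 500 pg/mL final. After 18 h, GFP was imaged per cell and summed per well.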
HepG2 tox – kills HepG2 cells in TGF-b inhibitor counter-screen; HepG2 CAGA-GFP viability, ATP luminescence, 18 h; 410,000 compounds, 0.76% hits; Potency, µM (doses to about 46.1 µM), without a hit: at the highest dose activity change, negative = cytotoxicity, actives largely listed as cytotoxic
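HepG2 CAGA-GFP cells (1000/well, DMEM with 1% FBS) received compound, then TGF-beta at 500 pg/mL final, and were incubated 18 hours at 37 degrees C. Viability was read by CellTiter-Glo luminescence. Media-only wells were set as complete cell-killing and DMSO as no toxicity.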
Starred values were filed as active, the others as inactive; i = inactive; u = inconclusive; x = not tested or not shown. An excerpt weighted towards active compounds, which were near 3.9% of everything screened. The call rests on the fitted dose curve; in most records, active means well fitted curve in the direction sought with a large enough effect; inconclusive means small, poorly fitted or top-dose-only effect, or another doubt; inactive means no such curve, though single readings can be large; an effect the other way counts as inactive or inconclusive. Potency means the concentration at half of the fitted maximal effect.

SMILES	ATXN2 expr inh	ATXN viability	HT1080-NT tox	HT1080 IDH1KD tx	TGFb SMAD3 inh	HepG2 tox
CC(C)(C)C(=O)NC(=S)NNC(=O)c1ccc(Cl)cc1Cl	-22%	i	9.2µM*	18µM*	u	-33%
O=C1Nc2ccc(Br)cc2/C1=C/C(=O)c1ccc2c(c1)OCO2	x	20µM*	u	u	u	-110%
COc1cc(C2c3c(-c4ccc(C)cc4)n[nH]c3C(=O)N2c2ccc(F)cc2)ccc1O (stereo not given)	u	u	x	x	11µM*	-51%
CCCCn1cc(S(=O)(=O)c2ccc(CC)cc2)c(=O)c2cc(F)c(N3CCCC(C)C3)cc21 (stereo not given)	x	x	x	x	-8%	-19%
COc1cccc(NC(=O)Cn2c(=O)n(CCc3ccccc3)c(=O)c3c4c(sc32)CN(C(C)=O)CC4)c1	-19%	i	x	x	-19%	-33%
COc1ccccc1CNC(=O)c1ccc(Cn2c(SCc3ccccc3)nc3cccnc32)cc1	-32%	i	x	x	0%	-12%
CC(=O)Nc1ccc(OCCCN2CCC(C(O)(c3ccccc3)c3ccccc3)CC2)cc1	-1%	u	-24%	u	x	x
COc1cc(-c2nnc(SCCOc3ccc(C)c(Cl)c3)o2)cc(OC)c1OC	-10%	i	x	x	-5%	-30%
CC(=O)N(C1=C(N2CCOCC2)C(=O)c2ccccc2C1=O)c1ccc(C(=O)O)cc1	x	u	-12%	-4%	-25%	-20%
CNC(=O)[C@@H]1C[C@@H](NCc2cccc(Oc3ccccc3)c2)CN1C(C)C	x	i	x	x	x	x
COc1ccc(C=NNC(=O)CCCCC(=O)NN=Cc2ccc(OC)cc2)cc1	-2%	i	-2%	-2%	7%	0%
COc1cc(Cl)c(C)cc1N1C(=O)[C@@H]2C[C@H]1CN2Cc1ccccn1	x	i	x	x	x	x
COc1ccc(CC(N)c2csc(NC(=O)c3ccccc3OC)n2)cc1 (stereo not given)	22µM*	u	u	-29%	-21%	-49%
O=C(Nc1ccc(N2CCN(C(=O)c3cccs3)CC2)c(Cl)c1)c1cccnc1	22µM*	i	-20%	-28%	-9%	-21%
Oc1ccccc1C(Nc1nccs1)c1ccc2cccnc2c1O (stereo not given)	7.1µM*	i	u	7.3µM*	u	-17%
CCN1CCCC1CNC(=O)C1CCN(Cc2nc(-c3cccc(Br)c3)oc2C)CC1 (stereo not given)	u	i	21µM*	u	-1%	-112%
CCc1ccc(CNC(=O)C2CCN(c3nc4ccccc4nc3C(F)(F)F)CC2)cc1	x	x	x	x	17%	2%
O=C(/C=C/c1cn(CC(O)CN2CCCCCC2)c2ccccc12)c1cccs1 (stereo not given)	12%	x	18µM*	21µM*	15%	-10%
CCN(C(=O)c1cnc(N2CCOCC2)c2ccccc12)c1cc(C)ccc1C	x	x	x	x	u	-23%
COC(=O)c1cnc(Nc2nc(C(N)Cc3ccc(Cl)cc3)cs2)nc1C(F)(F)F (stereo not given)	u	u	u	u	u	-89%
CC(C)(C)C(=O)OCc1cc(=O)n2nc(C3CC3)sc2n1	17%	i	x	x	-3%	-14%
O=C(Cc1ccc(-n2cccc2)cc1)NCc1cccs1	-15%	i	2.3µM*	2.6µM*	u	-12%
CN(c1ccccc1C(=O)O)S(C)(=O)=O	-4%	i	2%	16%	25%	18%
Cc1ccc(S(=O)(=O)Nc2ccccc2N2CCCCC2)cc1	-25%	u	u	u	u	-20%
COc1ccc(NC(=O)c2cc(S(=O)(=O)N3CCCC3)c[nH]2)cc1	8%	i	18%	15%	u	2.5µM*
SMILES	ATXN2 expr inh	ATXN viability	HT1080-NT tox	HT1080 IDH1KD tx	TGFb SMAD3 inh	HepG2 tox
Cc1ccc(S(=O)(=O)N2C[C@H]3N(C(=O)OC(C)C)N(C(=O)OC(C)C)C[C@H](OC(=O)NCc4ccccc4)[C@@]3(O)C2)cc1	-22%	u	-2%	-1%	u	-7%
CC(C)C[C@H]1CN([C@@H](CC(C)C)CN2CCC[C@@H]2CN2C(=O)C(=O)NC[C@@H]2Cc2ccccc2)C(=O)C(=O)N1CC1CCCCC1	-34%	u	2%	2%	18µM*	-38%
O=C(NCc1ccccc1)c1cccc(NC(=O)c2ccco2)c1	-12%	i	u	4.1µM*	-2%	5%
Cc1cc(NC(=O)NC(=O)c2ccccc2NC(=O)C(C)N)ccc1Oc1ncc(Br)cn1 (stereo not given)	-3%	u	u	0.092µM*	u	-7%
COc1cc(/C=C2/C(=O)CNC2=O)ccc1O	7%	i	16%	25%	2%	9%
C#CCn1cc(/C=N/Nc2nc3ccccc3[nH]2)c2ccccc21	17%	i	16µM*	u	u	-5%
O=C1OC(c2ccccc2)(c2ccccc2)c2ccccc21	4%	i	-24%	-14%	10%	-9%
COc1ccc(Cn2c(C(=O)O)c(CNCCc3cccs3)c3ccc(C)cc32)cc1	u	32µM*	x	x	-27%	-32%
COc1ccc(N2CCN(C(=S)Nc3ccc(C)cc3C)CC2)cc1	-21%	i	-1%	-3%	-15%	6.3µM*
COc1cccc(-c2cc3c(c(OC)c2)OCCN(S(=O)(=O)c2ccccc2OC(F)(F)F)C3)n1	x	i	x	x	x	x
Cc1cccnc1C(NC(=O)C1CCN(Cc2ccc(Oc3ccccc3)cc2)CC1)c1ccc(F)cc1 (stereo not given)	u	u	21µM*	u	u	-31%
COc1ccccc1CCNc1ncnc2sc(C(=O)N3CCCCC3)c(C)c12	x	i	x	x	x	x
CCOc1ccc(OCc2ccc(C(=O)N3N=C(C(F)F)CC3(O)C(F)F)o2)cc1 (stereo not given)	6%	i	u	u	-27%	-39%
Cc1c(NC(=O)Cc2ccc(Cl)cc2)cccc1-c1nc2cccnc2s1	-7%	i	x	x	24%	12%
O=C(Nc1ccc(Cl)cn1)c1ccc([N+](=O)[O-])o1	u	i	23µM*	21µM*	11µM*	18µM*
CC1=CC(C)(C)N2C(=O)C3(C(C#N)=C(N)Oc4cc(O)ccc43)c3c(C)c(C)cc1c32 (stereo not given)	u	13µM*	u	u	u	-107%
O=C(Nc1cccc(Cl)c1)Nc1nnc(CC2=CCCCC2)s1	-22%	i	-1%	-1%	-19%	-15%
